Screens: PubChem, several laboratories
A selection: hits, their analogues and other compounds. The true share with any hit is near 8.7%.
Cav3 T inh: Cav3.2 calcium influx blockers – cell-based, Fluo-4 calcium fluorescence, FDSS, MLSMR library, primary screen; B-score at 10 µM; 100,000 tested, 4% active; Voltage-dependent T-type calcium channel subunit alpha-1H (Homo sapiens), O95180; Cav3.2-expressing cells; hits give low values;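 active means single-dose well whose peak fluorescence ratio is a statistical outlier from its plate by either plate-standardised score or position-corrected B-score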
Target sequence (O95180 whole entry, looked up): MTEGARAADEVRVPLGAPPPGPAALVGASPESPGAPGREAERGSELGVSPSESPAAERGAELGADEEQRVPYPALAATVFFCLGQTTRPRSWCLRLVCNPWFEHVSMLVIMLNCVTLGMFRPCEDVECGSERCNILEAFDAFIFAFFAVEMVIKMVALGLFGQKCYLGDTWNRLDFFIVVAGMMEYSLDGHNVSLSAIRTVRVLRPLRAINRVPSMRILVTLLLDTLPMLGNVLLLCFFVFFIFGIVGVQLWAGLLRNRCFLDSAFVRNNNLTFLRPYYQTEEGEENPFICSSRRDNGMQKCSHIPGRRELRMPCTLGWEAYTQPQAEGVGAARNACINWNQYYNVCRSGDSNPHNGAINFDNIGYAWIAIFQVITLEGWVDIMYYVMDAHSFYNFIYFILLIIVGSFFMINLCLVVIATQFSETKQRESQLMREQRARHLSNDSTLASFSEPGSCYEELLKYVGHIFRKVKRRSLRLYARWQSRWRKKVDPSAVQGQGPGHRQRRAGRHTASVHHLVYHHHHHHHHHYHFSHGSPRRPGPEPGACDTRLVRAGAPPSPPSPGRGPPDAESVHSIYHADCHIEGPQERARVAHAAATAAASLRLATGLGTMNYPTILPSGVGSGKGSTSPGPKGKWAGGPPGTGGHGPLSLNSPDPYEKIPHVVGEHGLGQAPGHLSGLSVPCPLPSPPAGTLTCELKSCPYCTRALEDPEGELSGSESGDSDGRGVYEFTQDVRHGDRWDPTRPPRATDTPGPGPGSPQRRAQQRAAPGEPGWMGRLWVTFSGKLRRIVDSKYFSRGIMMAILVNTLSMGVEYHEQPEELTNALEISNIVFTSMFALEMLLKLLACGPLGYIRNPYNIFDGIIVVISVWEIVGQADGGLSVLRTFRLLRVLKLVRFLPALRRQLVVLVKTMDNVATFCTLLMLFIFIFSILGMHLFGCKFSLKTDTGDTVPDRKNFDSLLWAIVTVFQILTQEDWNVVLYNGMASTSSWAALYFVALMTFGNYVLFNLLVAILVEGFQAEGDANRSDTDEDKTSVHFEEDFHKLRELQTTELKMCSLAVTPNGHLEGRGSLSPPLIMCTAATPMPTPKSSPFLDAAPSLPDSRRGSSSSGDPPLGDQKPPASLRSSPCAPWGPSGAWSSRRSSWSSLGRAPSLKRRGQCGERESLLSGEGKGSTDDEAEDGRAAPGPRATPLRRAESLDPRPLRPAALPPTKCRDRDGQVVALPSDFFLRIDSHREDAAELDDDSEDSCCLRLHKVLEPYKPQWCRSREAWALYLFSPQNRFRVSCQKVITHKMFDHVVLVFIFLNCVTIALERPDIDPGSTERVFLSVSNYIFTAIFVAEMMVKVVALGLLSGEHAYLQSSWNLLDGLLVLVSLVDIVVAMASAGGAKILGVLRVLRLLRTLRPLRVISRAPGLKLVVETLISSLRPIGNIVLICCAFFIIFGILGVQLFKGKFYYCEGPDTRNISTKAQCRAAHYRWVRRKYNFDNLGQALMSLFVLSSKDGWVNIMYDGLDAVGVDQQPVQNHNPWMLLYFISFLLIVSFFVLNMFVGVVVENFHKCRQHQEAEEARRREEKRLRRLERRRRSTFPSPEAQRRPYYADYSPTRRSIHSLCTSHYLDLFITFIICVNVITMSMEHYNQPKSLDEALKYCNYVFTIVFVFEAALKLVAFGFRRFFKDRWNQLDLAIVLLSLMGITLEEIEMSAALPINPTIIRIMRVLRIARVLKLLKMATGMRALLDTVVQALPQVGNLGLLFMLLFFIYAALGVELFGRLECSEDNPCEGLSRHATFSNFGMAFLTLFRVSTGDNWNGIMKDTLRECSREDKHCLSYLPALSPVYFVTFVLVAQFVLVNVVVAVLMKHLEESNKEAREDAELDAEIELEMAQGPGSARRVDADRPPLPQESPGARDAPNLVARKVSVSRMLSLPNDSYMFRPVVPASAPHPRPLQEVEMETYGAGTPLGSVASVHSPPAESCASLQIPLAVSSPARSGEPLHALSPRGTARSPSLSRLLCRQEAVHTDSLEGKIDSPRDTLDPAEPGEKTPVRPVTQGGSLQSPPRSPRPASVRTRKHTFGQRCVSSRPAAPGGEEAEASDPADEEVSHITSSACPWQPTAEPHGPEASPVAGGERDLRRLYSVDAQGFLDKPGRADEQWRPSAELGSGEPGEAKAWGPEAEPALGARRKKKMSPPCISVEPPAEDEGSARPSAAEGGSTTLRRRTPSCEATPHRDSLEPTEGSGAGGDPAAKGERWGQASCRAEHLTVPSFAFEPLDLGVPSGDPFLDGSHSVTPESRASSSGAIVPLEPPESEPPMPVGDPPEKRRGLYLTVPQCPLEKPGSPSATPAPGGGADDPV
DAT uptake mod: changed hDAT dopamine uptake under cocaine IC80, either direction, primary screen, cocaine antagonist project, cell-based, LLC-PK1 hDAT, [14C]-dopamine uptake, MLSMR. Sodium-dependent dopamine transporter (Homo sapiens), Q01959. LLC-PK1 hDAT cells, [14C]-dopamine uptake with cocaine IC80; actives deviate in either direction. 110,000 tested, 1.3% active. B-score at 10 µM;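 active means Z score or B-score, a plate-position-corrected score, falls beyond the plate's 99.7% confidence bounds, in either direction; inactive means both scores lie inside the 99.7% bounds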;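 further: scored against the spread of the other compound wells on the same plate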
TNAP act mid DEA: human TNAP enzyme activators, primary screen, biochemical, luminescent, intermediate phosphate acceptor level | AID 813, 2007 | Alkaline phosphatase, tissue-nonspecific isozyme (Homo sapiens), P05186 | purified TNAP, CDP-star luminescence, 100 mM DEA, 30 min; hits give high values; scale: 0 levamisole-inhibited, 1 vehicle-only enzyme | activation factor at 20 µM | 64,000 tested, under 10 active;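 active means activation factor of at least 2 at 20 µM, relative to controls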
PostGolgi yeast: phenotypic screen on post-Golgi transport, primary screen; post-Golgi transport phenotypic cell assay; inhibition, % at 10 µM; 98,000 tested, 0.9% active; AID 739, 2007;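 further: yeast cells grown in 1536-well plates; yeast grown about 18 h at 30C before absorbance read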
Smad3 FoxH1 inh: Smad3/FoxH1 peptide binding inhibitors, primary screen, biochemical, TR-FRET | Mothers against decapentaplegic homolog 3 (Homo sapiens), P84022 | TR-FRET Smad3/Dy647-FoxH1 peptide binding, europium anti-His | inhibition, % at 25 µM | 88,000 tested, 0.29% active;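 active means compounds that reduce the energy-transfer binding signal between the protein and its labelled peptide by more than half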;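 further: 0% = Smad3 plus labelled peptide maximal FRET and 100% = peptide-only background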
PostGolgi ctrl: growth inhibition of yeast control strain, primary screen, counter-screen for post-Golgi transport modulator project | efflux-deficient yeast background strain, growth absorbance A615, 16 h | inhibition, % at 10 µM | 98,000 tested, 5% active
* hit, by the source's call; nt = not tested or not shown. Unless noted, no stated cut-off is given here; in the data, active means inhibition above about 30%; inactive means the rest.

SMILES	Cav3 T inh	DAT uptake mod	TNAP act mid DEA	PostGolgi yeast	Smad3 FoxH1 inh	PostGolgi ctrl
Cn1cccc1Cc1nnc(SCC(=O)Nc2ccc(F)cc2F)n1-c1ccc(F)cc1	-4.52*	-8.37*	0.8	3.5	2.8	13.7
COc1ccccc1CNC(=O)C(CC(C)C)NC(=O)C1CCC(C)CC1 (configuration not stated)	-5.84*	-0.161	nt	14.8	3.9	11.1
Cn1c(NCCCO)nc2c(c1=O)C1(CCCCC1)Cc1ccccc1-2	-1.85	1.42	0.9	7.8	-4.7	36.0*
O=C(N/N=C/c1ccc2c(c1)OCO2)C1COc2ccccc2O1 (configuration not stated)	1.11	-0.225	nt	-1.1	nt	2.8
COc1ccc(OC)c(C2=Nn3c(nnc3-c3ccco3)SC2)c1	-0.295	-0.0717	0.8	0.1	-2.9	25.8
Cc1ccccc1NCN1C(=O)C2C3C=CC(C3)C2C1=O (configuration not stated)	-0.708	-1.15	0.9	-4.3	9.9	32.5*
CCOc1ccc2nc(NC(=O)C(NS(=O)(=O)c3cccc4nsnc34)C(C)C)sc2c1 (configuration not stated)	-1.53	-0.0277	nt	2.0	-6.3	14.1
Cc1cccc(NC(=O)CCNS(=O)(=O)c2cccc3nsnc23)c1	0.726	1.81*	0.9	9.6	7.3	9.2
COc1cccc(NC(=O)N2CCCC2C(=O)NCC(C)C)c1 (configuration not stated)	-0.037	0.501	0.9	22.2	11.2	-7.1
CCOc1ccc(-n2cnnn2)cc1S(=O)(=O)NC1CC1	0.553	-0.591	nt	-1.2	12.7	6.2
COc1ccccc1NC(=O)CN1CCN(CC(=O)Nc2ccc3c(c2)OCO3)CC1	0.343	-4.29*	0.9	-4.6	5.4	0.4
COc1ccccc1NC(=O)CN1CCN(c2ccc(Cl)cc2)CC1	0.171	-0.124	0.9	0.5	4.1	31.8*
COc1ccc(-c2cc(C(=O)N3CCN(C(c4ccccc4)c4ccccc4)CC3)no2)cc1	-3.37	-0.292	0.9	3.7	1.6	42.0*
COc1ccccc1-c1noc(-c2ccccc2C(=O)Nc2ccccc2)n1	-0.0253	0.8	0.9	7.1	10.2	27.3
CN(c1ccc(OCC(=O)Nc2ccc3[nH]c(=O)[nH]c3c2)cc1)S(=O)(=O)c1ccc(Cl)cc1	-0.017	-0.423	nt	3.5	-3.3	5.7
O=c1c(/C=C(\O)c2ccccc2)nc2ccccc2n1-c1ccccc1	0.00668	0.39	nt	-9.6	-13.7	30.4*
O=[N+]([O-])c1ccc(Oc2cccc(F)c2)c2ccncc12	-0.123	0.232	nt	10.2	6.1	38.0*
[O-]/[N+](=C\c1ccncc1)c1ccccc1	nt	nt	1	6.1	nt	10.3
CC(C)c1nnc(NC(=O)CCC(=O)NCC2CCCO2)s1 (configuration not stated)	0.473	0.244	0.8	6.1	-1.0	-1.2
S=C(Nc1ccccn1)c1ccccn1	nt	2.39*	1	4.2	-7.3	13.6
COCC(C)n1c(C)cc(C(=O)COC(=O)c2oc3ccccc3c2C)c1C (configuration not stated)	-5.76*	1.43	0.9	4.3	5.4	10.9
CCOC(=O)c1ccccc1NC(=O)N[C@@H](C)C(=O)OC	0.788	-0.196	nt	-6.4	-5.1	4.7
CCOC(=O)c1sc2ncn(/N=C/N(C)C)c(=O)c2c1C	0.249	0.195	0.9	7.5	-5.5	1.6
CC(/C=N/NC(=O)c1ccncc1)=C\c1ccc(C(C)C)cc1	-1.21	0.312	nt	30.4*	nt	35.2*
CC[C@@]1(O)C(=O)OCc2c1cc1n(c2=O)Cc2cc3c(N)cccc3nc2-1	0.807	1.12	nt	nt	nt	nt
SMILES	Cav3 T inh	DAT uptake mod	TNAP act mid DEA	PostGolgi yeast	Smad3 FoxH1 inh	PostGolgi ctrl
O=C(Nc1nc(-c2ccccn2)cs1)c1ccc(Cl)s1	-1.51	1.51	1.1	37.0*	1.8	24.2
Cc1ccc2nc(-c3ccc(NS(C)(=O)=O)cc3)cc(-c3ccccc3)c2c1	-0.0664	0.845	nt	11.6	nt	57.9*
CC[C@@]1(O)C(=O)OCc2c1cc1n(c2=O)Cc2cc3c(CN(C)C)c(O)ccc3nc2-1	-6.28*	0.809	nt	nt	5.5	nt
C=CCOC(=O)/C(=C\c1ccc(OC)cc1)NC(=O)c1ccco1	nt	nt	nt	-3.0	nt	3.8
CCCn1nnc(NC(=O)c2ccc(-c3cccc(Cl)c3)o2)n1	-5.04*	0.328	nt	13.6	12.1	26.7
O=C1NC2(Nc3ccccc31)C(=O)Nc1ccccc12 (configuration not stated)	0.436	0.484	0.9	43.9*	-15.1	13.6
CCOC(=O)c1c(C)oc2c1cc(O)c1ccccc12	0.481	0.564	1	-5.9	2.1	38.8*
COc1cccc(NC(=O)CN2CCN(c3ccccc3F)CC2)c1	nt	0.296	0.9	-7.9	4.5	32.1*
O=C(NCCN1C(=O)C2C3C=CC(C3)C2C1=O)Nc1ccc(Br)cc1 (configuration not stated)	0.0168	0.212	1	6.4	-1.5	5.6
CCOC(=O)c1[nH]c(C)c(C(=O)OCCN2C(=O)c3ccccc3C2=O)c1C	nt	0.02	1	3.0	12.0	1.4
Cc1ccc(Cn2c(NS(=O)(=O)c3ccccc3)nc3ccccc32)cc1	-1.85	-0.916	nt	-1.9	nt	15.4
CCc1ccc(NC(=O)N(C2CCCCC2)C(C)c2cccnc2)cc1 (configuration not stated)	-0.172	0.554	nt	106.5*	7.0	95.2*
O=C(O)c1c2c(c(O)c3c1CN(C1CCCCC1)CO3)OCN(C1CCCCC1)C2	nt	nt	nt	nt	62.4*	nt
CCCCCCCCC(=O)NC(NC(=S)N1CCOCC1)C(Cl)(Cl)Cl (configuration not stated)	-4.16*	-0.234	nt	nt	10.1	nt
COC(=O)c1sccc1NC(=O)CSc1ccccc1NS(=O)(=O)c1ccccc1Cl	-4.26*	1.14	nt	-0.3	nt	14.4
O=c1c2c(-c3cccs3)csc2ncn1-c1ccc(Br)cc1	-2.39	-1.49	nt	-14.3	-12.3	38.3*
Cc1c(NC(=O)CCC2CCCCC2)c(=O)n(-c2ccccc2)n1C	-0.0435	0.787	1	-6.3	nt	5.2
Cc1cc2n(n1)SC(Nc1cccc3ccccc13)N2 (configuration not stated)	0.00473	1.59	nt	nt	20.4	nt
CC1CCc2nc(NC(=O)Cc3cccs3)sc2C1 (configuration not stated)	-2.8	0.314	0.9	-13.5	-9.3	13.0
O=C(NC12CC3CC(CC(C3)C1)C2)N1CC2Cc3cccc(=O)n3C(C2)C1 (configuration not stated)	0.0466	-0.902	1	-0.3	2.1	1.4
COc1ccc(-c2c3c(nc4sc5c(Cl)nc(C)nc5c24)CCC3)cc1	3.68*	-0.781	nt	7.8	nt	9.9
Fc1ccc2c(c1)C(c1ccc(N3CCOCC3)cc1)=NNC(c1cccs1)=N2	-1.92	0.658	nt	-4.7	nt	35.9*
